Hits are enriched below; roughly 19% of the tested compounds scored in any of these assays.
Shiga toxin inh – Shiga toxin inhibition. Vero cells, Shiga toxin protein synthesis inhibition reporter. inhibition, % at 38.7 µM. actives 9.2% (n = 290,000). AID 2315; in the data active = inhibition mostly above about 28%, no sharp cut-off; inactive = mostly below about 43%
Lassa entry inh – inhibitors of Lassa virus binding or cell entry | actives 1.2% (n = 300,000) | Potency, µM (series often up to 37.9 µM), actives largely listed as inhibitors | Lassa virus pseudotype entry inhibition, cell reporter; calls by dose curve; tested in HEK293 cells; also: nearly all actives have a fitted effect of over 50% in size
Pf growth 96h – inhibits malaria parasite growth, 96 h; P. falciparum luciferase reporter growth, 96 h; Potency, µM (titrated, usually from 28.7 µM), most hits filed as inhibitors; actives 6.9% (n = 320,000); AID 504834
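Infected RBCs, 2% Hct / 0.05% parasitemia final; luciferase-reporter P. falciparum; cpd 96 h, 37 C, 5% CO2; luciferase detection reagent; luminescence.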
Pf growth 48h – P. falciparum growth inhibition at 48 hours (one generation); P. falciparum luciferase growth in erythrocytes, 48 h; Potency, µM (doses to about 28.7 µM), hits mostly inhibitors; actives 5.9% (n = 310,000); AID 504832
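In quantitative HTS format, infected erythrocytes bearing luciferase-reporter parasites were treated for a single generation at 37 C. Luminescence after adding detection reagent served as the growth measure.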
Cycloheximide cs – counter-screen for Shiga toxin inhibitors: cycloheximide protein synthesis inhibition. cell reporter, cycloheximide protein synthesis inhibition counterscreen. max response, %. actives 12% (n = 300,000); in the data active = max response mostly above about 13%, no sharp cut-off; inactive = mostly below about 14%; also: read at 38.3 µM for the half of the compounds with a filed dose
Marburg entry inh – blocks Marburg virus binding to or entry into cells; Marburg virus pseudotyped entry inhibition, cell reporter; Potency, µM (titrated, usually from 37.8 µM), usual class: inhibitors; actives 1.8% (n = 300,000); AID 540276; calls by dose curve; tested in HEK293 cells
Of the large screens only hits and unclear results are named; the others gave an inactive call; ! = a repeat was not active. Unless noted, calls follow the shape of the dose curve; as a rule, active = well fitted inhibition curve with a large enough effect; inconclusive = small, poorly fitted or top-dose-only effect, or another doubt; inactive = no such curve, though single readings can be large or run the other way.

O=S(=O)([N-]c1nc2ccccc2nc1-[n+]1ccc(-c2ccncc2)cc1)c1ccccc1	Shiga toxin inh 92, Pf growth 96h inconclusive, Pf growth 48h inconclusive, Cycloheximide cs 34
Cc1ccc(CN=c2c([N+](=O)[O-])nn(-c3ccc4c(c3)OCCO4)n2O)cc1	Shiga toxin inh 164, Lassa entry inh inconclusive, Pf growth 96h inconclusive, Cycloheximide cs 73, Marburg entry inh inconclusive
Cc1ccc(SCC(=O)Nc2ccc(N3CCN(c4ccccc4)CC3)c(F)c2)cc1	none
CC(C)c1ccc(NC(=O)COC(=O)C2=COCCO2)cc1	Cycloheximide cs 33 (no result: Pf growth 96h)
COC(C(=O)Nc1ccc(NC(=O)C(OC)c2ccccc2)cc1)c1ccccc1 (stereo unspecified)	none
O=C(c1ccc(Br)o1)N1CC=C(c2ccccc2)CC1	none (no result: Shiga toxin inh, Pf growth 96h, Pf growth 48h, Cycloheximide cs)
Cc1cccc(NC(=S)N2CCC(N(C)CC3CCCO3)CC2)c1 (stereo unspecified)	Pf growth 96h inconclusive
COc1ccc(Cn2c(N)c(C#N)c3nc4ccccc4nc32)cc1	Pf growth 96h inconclusive, Pf growth 48h 4.65µM
Cc1cc(/C=C(/C#N)c2cccc(F)c2)c(C)n1-c1cccnc1	Shiga toxin inh 58.9, Pf growth 48h inconclusive, Cycloheximide cs 44.6, Marburg entry inh inconclusive (no result: Pf growth 96h)
Fc1ccc(CSc2nnc(-c3ccccn3)o2)cc1	Shiga toxin inh 41.0, Cycloheximide cs 27.7 (no result: Lassa entry inh, Marburg entry inh)
CCCn1c(-c2nonc2N)nc2ccccc21	none
Cc1ccc(-c2n[nH]c(=S)n2/N=C/C=C/c2ccccc2[N+](=O)[O-])cc1	Lassa entry inh 13µM (no result: Pf growth 96h)
COc1ccc(/C=C2\CCC(C3CCCC3)C2=O)c(OC)c1 (stereo unspecified)	none (no result: Lassa entry inh, Marburg entry inh)
COc1cccc(/C=C(\C#N)C(=O)NC2CCS(=O)(=O)C2)c1 (stereo unspecified)	none
CN(C)S(=O)(=O)c1cccc(NS(=O)(=O)c2ccc(Cl)s2)c1	none
O=C(O)CCC1(CCC(=O)O)c2ccccc2-c2ccccc21	Pf growth 96h 6.6µM
Cc1ccccc1N=Cc1cccc(O)c1O	Lassa entry inh inconclusive, Pf growth 48h inconclusive, Marburg entry inh inconclusive
CCN(CC)C(=O)c1sc(N)c(C(=O)OC(C)C)c1C	Pf growth 48h inconclusive
Nc1nc2ccc(N3CCOCC3)cc2s1	Shiga toxin inh 32, Cycloheximide cs 34, Marburg entry inh inconclusive
CCc1c(C)nc(SCc2ccccn2)[nH]c1=O	none (no result: Lassa entry inh, Marburg entry inh)
O=C(CCS(=O)(=O)c1ccccc1)Nc1ccc(Cl)cn1	Shiga toxin inh 61, Cycloheximide cs 24
COc1ccccc1-c1ccc(SCc2ccccc2F)nn1	Shiga toxin inh 66.0, Lassa entry inh inconclusive, Cycloheximide cs 28.7
O=C1C2CC=CCC2C(=O)N1Cc1nnc(-c2ccc(Cl)cc2)o1 (stereo unspecified)	Shiga toxin inh 70, Cycloheximide cs 26 (no result: Lassa entry inh, Marburg entry inh)
CCC(=O)n1nc(-c2ccc(Cl)cc2)nc1N	Pf growth 96h inconclusive (no result: Lassa entry inh, Marburg entry inh)
[Cl][In]([Cl])[Cl]	Pf growth 96h 6.75µM, Pf growth 48h 7.57µM (no result: Shiga toxin inh, Lassa entry inh, Cycloheximide cs, Marburg entry inh)
CCn1nc(C)c(CNC(=O)c2cc(COc3ccccc3SC)on2)c1C	Pf growth 48h inconclusive, Cycloheximide cs 25
O=C(NCc1nc2ccccc2[nH]1)c1ccc(Cl)c(S(=O)(=O)N2CCCC2)c1	Pf growth 48h 10µM, Cycloheximide cs 14
Cc1cc(NC(=O)CCc2ccc(S(=O)(=O)N3CCOCC3)cc2)n(-c2ccccc2)n1	Pf growth 96h inconclusive, Pf growth 48h 13.1µM, Marburg entry inh inconclusive
CN(C)c1ccc2nc3ccc(=[N+](C)C)cc-3sc2c1	Shiga toxin inh 88, Pf growth 96h 0.0067µM!, Pf growth 48h 0.0067µM, Cycloheximide cs 64! (no result: Lassa entry inh, Marburg entry inh)
COc1ccc2[nH]c3c(c2c1)CCN(C(=O)c1cccc(Cl)c1)C3c1ccc(F)cc1 (stereo unspecified)	Lassa entry inh inconclusive, Marburg entry inh 1µM (no result: Shiga toxin inh, Pf growth 96h, Pf growth 48h, Cycloheximide cs)
COc1ccccc1NC(=O)C(C)Sc1nnnn1C (stereo unspecified)	Pf growth 96h 12µM
CCc1n(CC(O)COC2CCCCC2)c2ccccc2[n+]1C (stereo unspecified)	Pf growth 96h inconclusive, Pf growth 48h 2.6µM
COc1ccc2c3c([nH]c2c1)[C@H]1C[C@H]2[C@H](C[C@@H](O)[C@H](OC)[C@H]2C(=O)O)CN1CC3	none (no result: Shiga toxin inh, Lassa entry inh, Cycloheximide cs, Marburg entry inh)
COc1ccc(Br)cc1CN1CCCC(C(=O)N2CCCCCC2)C1 (stereo unspecified)	Lassa entry inh inconclusive, Pf growth 96h inconclusive, Pf growth 48h inconclusive, Marburg entry inh inconclusive
FC(F)(F)c1cccc(-c2nnc3ccc(C(F)(F)F)cn23)c1	Lassa entry inh inconclusive (no result: Pf growth 48h)
CSc1nnc([C@H](Cc2c[nH]c3ccccc23)NC(=O)OC(C)(C)C)o1	Shiga toxin inh 65, Lassa entry inh inconclusive, Cycloheximide cs 26, Marburg entry inh inconclusive
CNc1cc(C)nc(-n2nc(C)cc2C)n1	Pf growth 96h 4.65µM, Pf growth 48h 8.28µM
O=C(CCCCCNC(=O)c1ccccc1)N/N=C/c1ccc(F)cc1	Pf growth 96h inconclusive, Pf growth 48h 13µM, Marburg entry inh inconclusive
COCCn1c(C)cc(O)c(C(c2ccccc2)N2CCCCC2)c1=O (stereo unspecified)	none (no result: Shiga toxin inh, Pf growth 96h, Pf growth 48h, Cycloheximide cs, Marburg entry inh)
CCOC(=O)c1ccc(-n2c(N)c(C(=O)NCC3CCCO3)sc2=S)cc1 (stereo unspecified)	none
N/C(Cc1ccc(Cl)cc1)=N\OC(=O)c1ccc2ccccc2c1	Lassa entry inh inconclusive, Pf growth 96h 10µM, Pf growth 48h inconclusive, Marburg entry inh 2.8µM
CCOC(=O)C1CCN(c2ncnc3c2cnn3-c2ccc(Cl)cc2)CC1	Lassa entry inh inconclusive
COc1ccc([C@H](C)NC[C@H](O)c2ccc(O)c(NC=O)c2)cc1	Pf growth 48h inconclusive (no result: Lassa entry inh, Marburg entry inh)
COc1ccccc1N1CCN(C(=O)c2coc(=O)c(Br)c2)CC1	Shiga toxin inh 81, Pf growth 48h inconclusive, Cycloheximide cs 40
O=C(COC(=O)c1ccc2c(c1)OCO2)Nc1ccccc1OC(F)F	none (no result: Shiga toxin inh, Pf growth 96h, Pf growth 48h, Cycloheximide cs)
CCCC1=Nc2cc(C(=O)NCCN3CCOCC3)ccc2Sc2ccc(C)cc21	Pf growth 48h inconclusive (no result: Lassa entry inh, Marburg entry inh)
S=c1nc[nH]c2c1ncn2C1CCCO1 (stereo unspecified)	Lassa entry inh inconclusive, Marburg entry inh inconclusive
Cc1ccc2nc(-c3ccccc3)c(CN3CCN(c4ccccc4F)CC3)n2c1	Pf growth 96h inconclusive, Pf growth 48h inconclusive (no result: Lassa entry inh, Marburg entry inh)
Cc1ccc(C)c(N2N=C(C(=O)N(CC(C)C)c3c(N)n(Cc4ccccc4)c(=O)[nH]c3=O)CCC2=O)c1	Pf growth 96h 7.4µM, Pf growth 48h 13µM (no result: Lassa entry inh, Marburg entry inh)
O=C(NC(=S)Nc1ccc(N2CCOCC2)cc1)c1ccco1	Shiga toxin inh 43, Cycloheximide cs 32, Marburg entry inh inconclusive
O=C(Nc1ccc(NC(=O)c2ccco2)cc1)c1ccc2c(c1)OCO2	Marburg entry inh inconclusive (no result: Pf growth 48h)
CCN1CCN(Cc2ccc(NC(=O)Nc3cccs3)cc2)CC1	Shiga toxin inh 39.7, Cycloheximide cs 40.9, Marburg entry inh inconclusive
CCN=C1S/C(=C/c2ccc(-c3ccc(F)cc3)o2)C(=O)N1CC	Lassa entry inh inconclusive, Pf growth 48h inconclusive
CC1Cc2ccccc2N1C(=O)CSc1ccccc1 (stereo unspecified)	Pf growth 96h inconclusive, Cycloheximide cs 51
CCCOc1ccccc1NC(=O)CC1Nc2ccccc2NC1=O (stereo unspecified)	Pf growth 48h 9.3µM
